# Source: PubChem BioAssay AID504715 (Sanford-Burnham Center for Chemical Genomics, 2011)
# The list shows a part of the results. Values without a mark were called inactive.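 How the source made its calls: active means compounds giving 40% or more inhibition at 20 µM in any one of the three replicates; inactive means the rest.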
# Target: Uracil-DNA glycosylase (Escherichia coli (strain K12)) (UniProt P12295)
# Assay: E. coli UDG inhibitors, confirmation, counter-screen for APOBEC3G inhibitor project, biochemical, single concentration, fluorescence, FAM/TAMRA oligo (AID 504715);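 further: plate controls were DMSO wells with UDG and oligo for no effect and DMSO wells lacking both for full effect; inhibitors lower the FAM signal released by uracil excision and alkaline cleavage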
# Conditions: UDG counterscreen, at 20 µM, stronger effect = higher value
# Uracil-DNA glycosylase (Escherichia coli (strain K12)), sequence (P12295 whole entry, looked up): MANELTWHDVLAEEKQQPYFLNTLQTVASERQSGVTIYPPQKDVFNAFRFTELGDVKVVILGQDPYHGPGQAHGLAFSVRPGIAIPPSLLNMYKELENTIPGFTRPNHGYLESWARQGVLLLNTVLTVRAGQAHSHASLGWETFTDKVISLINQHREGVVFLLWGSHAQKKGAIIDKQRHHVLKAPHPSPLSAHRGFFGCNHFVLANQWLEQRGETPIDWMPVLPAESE
smiles,measurement,value
COC(=O)N(c1ccc(OC)cc1)P1(=S)OCCC(C)O1 (stereo unspecified),inhibition,-3.68%
